In test [1] the target is Acetylcholinesterase (Homo sapiens) (UniProt P22303). In words: Acetylcholinesterase (AChE) small molecule antagonists: enzyme-based qHTS assay (AID 1347397; calls by dose curve; note: nearly all actives have a fitted effect of over 55% in size). The following applies: Potency: AChE enzyme activity inhibition. The method, boiled down:
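Colorimetric DTNB readout of acetylthiocholine hydrolysis, 10 min at room temperature, after 30 min room-temperature exposure of 50 mU/mL recombinant human enzyme to compound; DMSO vehicle control.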

For test [2] the target is unchanged. Put plainly: Acetylcholinesterase (AChE) small molecule antagonists: fluorescence cell-based qHTS assay (AID 1347398; calls by dose curve; note: nearly all actives have a fitted effect of over 50% in size). The following applies: Potency: AChE activity. The method, boiled down:
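Cellular AChE activity read as thiocholine from acetylthiocholine hydrolysis, detected by Thiolite Green fluorescence at 490/520 nm after 40 min at room temperature. Compounds were pre-incubated 30 min at 37 C on adherent SH-SY5Y cells.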
In general terms: In qHTS, concentration-response curves come from the screen itself.

Test [3] shares this target. Put plainly: Acetylcholinesterase (AChE) small molecule antagonists: enzyme-based qHTS assay with human liver microsomes (AID 1347399; calls by dose curve; note: nearly all actives have a fitted effect of over 60% in size). The note with it: Potency: qHTS inhibition. The method in brief: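 Recombinant human AChE (50 mU/mL in the enzyme mix) and human liver microsomes (0.25 mg/mL final) were preincubated with compound and NADPH (0.25 mg/mL final) for 30 min at 37 C. Acetylthiocholine/DTNB was then added; thiocholine was read colorimetrically after 10 min at room temperature.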

The target in test [4] is Cytochrome P450 2D6 (Homo sapiens) (UniProt P10635). In words: Cytochrome P450 Family 2 Subfamily D Member 6 (CYP2D6) small molecule antagonists: luciferase reporter qHTS assay (AID 1671196). Note: nearly all actives have a fitted effect of over 50% in size. The method, boiled down: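 Room-temperature luminescent CYP2D6 activity assay: compound preincubated 10 min with enzyme–substrate mix, NADPH-initiated reaction 1 h, detection reagent 20 min before reading.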
A general note: Reporter assays use an easily measured gene product as a stand-in for the process of interest.

For test [5], the target named is Cytochrome P450 2C19 (Homo sapiens) (UniProt P33261). In words: Cytochrome P450 Family 2 Subfamily C Member 19 (CYP2C19) small molecule antagonists: luciferase reporter qHTS assay (AID 1671197). Note: nearly all actives have a fitted effect of over 65% in size. The method, boiled down:
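Luminescent readout of CYP2C19 activity: luciferin product detected 20 min after adding detection reagent. Before that, compound and enzyme-substrate mix preincubated 10 min at room temperature; NADPH-regenerating system started a 1 h, 37C reaction. Ketoconazole as positive control.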

Test [6] deals with Cytochrome P450 2C9 (Homo sapiens) (UniProt P11712). In words: Cytochrome P450 Family 2 Subfamily C Member 9 (CYP2C9) small molecule antagonists: luciferase reporter qHTS assay (AID 1671198). Note: nearly all actives have a fitted effect of over 50% in size. The method in brief:
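Enzyme-substrate mix preincubated with compound 10 min at room temperature; reaction started with NADPH regeneration solution, 1 h 37C. Luminescent luciferin product read after 20 min detection reagent.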

Test [7] addresses Cytochrome P450 1A2 (Homo sapiens) (UniProt P05177). Put plainly: Cytochrome P450 Family 1 Subfamily A Member 2 (CYP1A2) small molecule antagonists: luciferase reporter qHTS assay (AID 1671199). Note: nearly all actives have a fitted effect of over 50% in size. The method in brief:
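Room-temperature CYP1A2 reaction with proluciferin substrate: compounds added from DMSO, 10 min preincubation, NADPH regeneration for 1 h. Luciferin detection reagent then added; luminescence recorded as RLU.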

For test [8], the target named is Voltage-gated inwardly rectifying potassium channel KCNH2 (Homo sapiens) (UniProt Q12809). In words: Human Ether-a-go-go-Related Gene (hERG) channel small molecule antagonists: fluorescence cell-based qHTS assay (AID 1671200). Note: nearly all actives have a fitted effect of over 50% in size. The method, boiled down: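 Read-out: thallium influx as a surrogate for potassium, tracked as fluorescence (480 nm ex/540 nm em) every second for 2 min after Stimulus Buffer addition in dye-loaded hERG-U2OS cells.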
Background: hERG is a cardiac potassium channel; its block is linked to QT prolongation.

Test [9] deals with Cytochrome P450 3A4 (Homo sapiens) (UniProt P08684). In words: Cytochrome P450 Family 3 Subfamily A Member 4 (CYP3A4) small molecule antagonists: luciferase reporter qHTS assay (AID 1671201). Note: nearly all actives have a fitted effect of over 50% in size. The method, boiled down:
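Luminescent readout (RLU) proportional to CYP3A4 activity, from luciferin generated off a proluciferin substrate. Enzyme–substrate mix plus compound 10 min at room temp, NADPH regeneration 1 h, detection reagent 20 min.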

Each structure is given as a SMILES string. “And” between values parts separate entries of the source, which are not always exact repeats. Equal entries are not always repeated. Records with an inconclusive call do not appear. Some structures have more than one record in an assay (separate samples or runs), and their calls can disagree. The source made the active and inactive calls. Unless noted, calls come from the whole dose curve; as a rule, active = well fitted curve in the direction sought with a large enough effect in the repeat runs; inconclusive = weak or mixed curves; inactive = no such curve, though single readings can be large; an effect the other way counts as inactive or inconclusive.
Potency is the fitted concentration of half-maximal effect.

Chain of Cytochrome P450 3A4 (Homo sapiens) (P08684 whole entry, looked up): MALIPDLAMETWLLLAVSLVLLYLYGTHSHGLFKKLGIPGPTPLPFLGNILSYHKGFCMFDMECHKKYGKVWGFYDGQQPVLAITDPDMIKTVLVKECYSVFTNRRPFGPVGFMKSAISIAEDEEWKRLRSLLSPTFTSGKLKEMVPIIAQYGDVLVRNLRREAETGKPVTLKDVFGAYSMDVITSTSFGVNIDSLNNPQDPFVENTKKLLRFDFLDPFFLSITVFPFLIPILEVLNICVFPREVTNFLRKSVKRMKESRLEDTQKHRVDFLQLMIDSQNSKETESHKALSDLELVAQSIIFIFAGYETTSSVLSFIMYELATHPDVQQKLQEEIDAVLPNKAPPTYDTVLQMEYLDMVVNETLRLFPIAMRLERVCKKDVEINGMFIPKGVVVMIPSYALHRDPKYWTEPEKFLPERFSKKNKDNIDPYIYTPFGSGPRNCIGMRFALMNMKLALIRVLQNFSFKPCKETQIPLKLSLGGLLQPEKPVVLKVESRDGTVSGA
Chain of Cytochrome P450 2D6 (Homo sapiens) (P10635 whole entry, looked up): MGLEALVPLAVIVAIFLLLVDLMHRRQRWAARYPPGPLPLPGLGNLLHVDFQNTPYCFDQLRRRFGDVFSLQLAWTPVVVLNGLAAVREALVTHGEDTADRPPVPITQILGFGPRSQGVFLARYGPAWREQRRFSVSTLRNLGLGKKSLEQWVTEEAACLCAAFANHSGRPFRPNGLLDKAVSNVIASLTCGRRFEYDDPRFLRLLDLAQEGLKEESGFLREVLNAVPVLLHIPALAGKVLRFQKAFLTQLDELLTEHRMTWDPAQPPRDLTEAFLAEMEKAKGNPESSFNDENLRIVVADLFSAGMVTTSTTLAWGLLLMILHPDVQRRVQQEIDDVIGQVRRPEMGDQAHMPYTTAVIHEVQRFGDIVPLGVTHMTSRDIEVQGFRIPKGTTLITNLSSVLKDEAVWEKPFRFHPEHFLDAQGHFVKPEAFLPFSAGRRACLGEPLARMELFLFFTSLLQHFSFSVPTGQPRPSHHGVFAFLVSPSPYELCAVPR
Chain of Cytochrome P450 2C9 (Homo sapiens) (P11712 whole entry, looked up): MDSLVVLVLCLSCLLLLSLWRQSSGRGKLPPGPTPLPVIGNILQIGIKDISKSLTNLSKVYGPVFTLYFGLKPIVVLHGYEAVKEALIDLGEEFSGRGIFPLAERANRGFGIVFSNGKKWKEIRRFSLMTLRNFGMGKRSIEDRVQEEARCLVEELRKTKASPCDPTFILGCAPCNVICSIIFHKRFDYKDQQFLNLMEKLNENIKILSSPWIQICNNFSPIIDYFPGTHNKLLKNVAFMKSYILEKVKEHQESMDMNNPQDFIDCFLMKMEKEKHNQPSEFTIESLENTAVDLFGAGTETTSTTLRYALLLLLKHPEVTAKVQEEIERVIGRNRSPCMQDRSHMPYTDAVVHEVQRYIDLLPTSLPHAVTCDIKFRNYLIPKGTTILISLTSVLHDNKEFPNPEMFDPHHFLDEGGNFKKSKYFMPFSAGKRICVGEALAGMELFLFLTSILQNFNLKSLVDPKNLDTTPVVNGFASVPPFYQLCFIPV
Chain of Acetylcholinesterase (Homo sapiens) (P22303 whole entry, looked up): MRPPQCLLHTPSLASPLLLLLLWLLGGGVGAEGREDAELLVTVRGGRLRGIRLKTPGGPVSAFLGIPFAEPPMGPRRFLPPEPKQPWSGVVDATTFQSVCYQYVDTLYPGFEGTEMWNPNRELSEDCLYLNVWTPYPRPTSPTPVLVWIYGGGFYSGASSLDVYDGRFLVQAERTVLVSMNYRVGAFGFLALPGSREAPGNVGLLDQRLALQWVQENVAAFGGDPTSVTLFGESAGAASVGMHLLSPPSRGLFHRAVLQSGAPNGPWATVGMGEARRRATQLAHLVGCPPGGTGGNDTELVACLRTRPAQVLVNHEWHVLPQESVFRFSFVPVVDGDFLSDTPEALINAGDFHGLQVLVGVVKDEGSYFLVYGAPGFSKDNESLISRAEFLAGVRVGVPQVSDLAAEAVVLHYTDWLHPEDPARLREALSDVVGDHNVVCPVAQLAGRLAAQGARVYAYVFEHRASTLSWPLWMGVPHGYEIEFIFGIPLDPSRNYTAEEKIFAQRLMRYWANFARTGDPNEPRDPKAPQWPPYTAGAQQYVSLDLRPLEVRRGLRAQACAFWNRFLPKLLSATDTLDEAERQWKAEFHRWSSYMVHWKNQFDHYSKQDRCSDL
Chain of Cytochrome P450 1A2 (Homo sapiens) (P05177 whole entry, looked up): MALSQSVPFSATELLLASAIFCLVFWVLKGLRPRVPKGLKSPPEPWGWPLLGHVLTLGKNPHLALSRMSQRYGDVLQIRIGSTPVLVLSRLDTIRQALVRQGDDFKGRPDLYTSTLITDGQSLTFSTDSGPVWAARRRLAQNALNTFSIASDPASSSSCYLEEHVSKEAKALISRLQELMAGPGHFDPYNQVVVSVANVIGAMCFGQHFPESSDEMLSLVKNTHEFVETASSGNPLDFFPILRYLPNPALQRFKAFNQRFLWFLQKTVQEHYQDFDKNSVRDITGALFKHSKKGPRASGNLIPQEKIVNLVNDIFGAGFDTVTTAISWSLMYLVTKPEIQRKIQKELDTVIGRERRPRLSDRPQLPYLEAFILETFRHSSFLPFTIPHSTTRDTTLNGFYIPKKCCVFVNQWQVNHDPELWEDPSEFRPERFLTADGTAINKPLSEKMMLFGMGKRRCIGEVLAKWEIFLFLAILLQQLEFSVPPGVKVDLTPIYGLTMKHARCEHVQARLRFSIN
Chain of Cytochrome P450 2C19 (Homo sapiens) (P33261 whole entry, looked up): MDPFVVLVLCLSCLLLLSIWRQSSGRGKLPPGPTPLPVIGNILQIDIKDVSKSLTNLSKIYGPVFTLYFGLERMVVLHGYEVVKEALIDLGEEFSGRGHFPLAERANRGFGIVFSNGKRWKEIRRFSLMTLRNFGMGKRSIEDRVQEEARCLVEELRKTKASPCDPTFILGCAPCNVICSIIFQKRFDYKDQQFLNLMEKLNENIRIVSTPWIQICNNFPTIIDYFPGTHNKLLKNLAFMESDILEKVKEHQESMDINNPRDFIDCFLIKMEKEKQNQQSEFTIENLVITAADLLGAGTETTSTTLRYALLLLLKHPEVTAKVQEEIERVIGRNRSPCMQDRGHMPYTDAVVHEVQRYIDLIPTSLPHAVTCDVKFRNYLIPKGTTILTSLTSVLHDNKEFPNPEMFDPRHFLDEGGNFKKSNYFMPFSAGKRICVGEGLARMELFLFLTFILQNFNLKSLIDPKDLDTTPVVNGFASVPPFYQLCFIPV
Chain of Voltage-gated inwardly rectifying potassium channel KCNH2 (Homo sapiens) (Q12809 whole entry, looked up): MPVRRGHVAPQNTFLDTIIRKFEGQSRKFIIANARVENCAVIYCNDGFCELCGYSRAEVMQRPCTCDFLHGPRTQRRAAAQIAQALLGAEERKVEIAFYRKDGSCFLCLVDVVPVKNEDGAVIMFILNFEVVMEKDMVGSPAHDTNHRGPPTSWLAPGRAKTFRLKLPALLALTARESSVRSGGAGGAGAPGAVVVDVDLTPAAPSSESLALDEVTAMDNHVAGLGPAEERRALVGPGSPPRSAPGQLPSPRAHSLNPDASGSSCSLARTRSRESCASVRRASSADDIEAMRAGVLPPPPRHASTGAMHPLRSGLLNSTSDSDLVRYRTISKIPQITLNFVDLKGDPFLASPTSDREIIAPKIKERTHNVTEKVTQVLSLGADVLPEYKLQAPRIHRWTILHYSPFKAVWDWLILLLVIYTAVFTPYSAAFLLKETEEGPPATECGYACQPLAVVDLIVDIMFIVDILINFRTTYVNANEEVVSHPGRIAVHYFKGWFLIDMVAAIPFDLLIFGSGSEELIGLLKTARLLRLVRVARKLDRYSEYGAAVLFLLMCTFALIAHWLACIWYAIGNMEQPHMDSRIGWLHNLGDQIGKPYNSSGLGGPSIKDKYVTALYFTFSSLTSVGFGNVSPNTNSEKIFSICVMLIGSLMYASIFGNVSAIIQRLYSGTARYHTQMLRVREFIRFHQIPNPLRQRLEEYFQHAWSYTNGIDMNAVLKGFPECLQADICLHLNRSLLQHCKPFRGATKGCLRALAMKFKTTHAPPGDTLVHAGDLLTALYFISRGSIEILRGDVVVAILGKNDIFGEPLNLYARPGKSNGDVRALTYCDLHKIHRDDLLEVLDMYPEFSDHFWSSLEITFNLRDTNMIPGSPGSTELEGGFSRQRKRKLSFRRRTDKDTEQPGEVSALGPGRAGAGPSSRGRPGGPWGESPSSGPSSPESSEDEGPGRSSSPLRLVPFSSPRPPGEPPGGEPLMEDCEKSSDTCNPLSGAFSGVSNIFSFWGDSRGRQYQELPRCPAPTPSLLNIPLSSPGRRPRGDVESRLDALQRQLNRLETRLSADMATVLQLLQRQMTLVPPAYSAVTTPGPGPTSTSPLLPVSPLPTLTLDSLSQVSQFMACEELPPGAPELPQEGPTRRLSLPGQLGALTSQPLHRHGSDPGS

With `CC(C)C1CCC(Cc2ccc(Cl)cc2)C1(O)Cn1cncn1` (stereo not given), the Potency result in [1], in [2] and in test [3] was “inactive” throughout. Also, the Potency in test [4] is 22.2 µM (active); in test [5] it was 0.353 µM (active); in test [6], 0.789 µM (active); in test [7], 31.4 µM (active); in test [8] it was 34.3 µM (active).

In the case of `Oc1ccc(C2(c3ccc(O)cc3)c3ccccc3-c3ccccc32)cc1`, the Potency in test [1] was 39.9 µM (active); in test [4], 79.6 µM (active); in [5], 25.2 µM (active); in [6] it was 20 µM (active); in test [7] it was 79.6 µM (active). The Potency result in test [2], in [3] and in test [8] was “inactive” each time.

Consider `N#CNC#N`, for which the Potency entry in test [1], in test [2], in [3], in test [4], in test [5] and in [6] was “inactive” in each case. Besides, the Potency result in [7], in test [8] and in test [9] was “inactive” throughout.

Turning to `COS(=O)(=O)c1ccc(C)cc1`, the Potency result in test [1], in test [2], in test [3], in [4], in [5] and in test [6] was “inactive” throughout. Moreover, the Potency result in test [7], in [8] and in test [9] was “inactive” throughout.

For the compound `CC(c1ccc(O)cc1)c1ccc(O)cc1`, the Potency result in test [1], in test [2] and in [3] was “inactive” in each case. For the same compound, the Potency in [4] was 33.4 µM (active) and inactive; in test [5] it was 21 µM (active) and inactive; in test [6] it was 59.3 µM (active) and 35.6 µM (active); in test [7], 37.4 µM (active) and inactive; in test [8], 51.5 µM (active) and inactive; in test [9], 42 µM (active).

For `CN(CCCC(O)c1cccnc1)N=O` (stereo not given), the Potency result in test [1], in [2], in test [3], in [4], in test [5] and in [6] was “inactive” each time. The Potency entry in [7] and in [8] was “inactive” in each case.

Consider `COc1ccc(/C(=C/C(=O)N2CCOCC2)c2ccc(Cl)cc2)cc1OC`, for which the Potency entry in test [1], in test [2], in [3], in test [4] and in test [7] was “inactive” each time. The Potency was 56.4 µM (active) in [5], 31.7 µM (active) in test [6], 12.3 µM (active) in test [8] and 3.17 µM (active) in test [9].

Regarding `N#CCc1ccc(Cl)cc1`, the Potency entry in [1], in test [2], in test [3], in test [4], in test [6] and in test [8] was “inactive” throughout. The figures for the Potency in test [5] and in test [7] were 39.9 µM (active) and 31.7 µM (active), respectively.

On to `Cl/C=C\CCl`, for which the Potency result in test [1], in test [2], in test [3], in test [4], in test [5] and in [6] was “inactive” in each case. In addition, the Potency entry in test [8] and in test [9] was “inactive” throughout. Besides, in [7], the Potency was 35.6 µM (active).

Regarding `N#Cc1ccccc1Cl`, the Potency entry in [1], in test [2], in [3], in test [4], in test [5] and in test [6] was “inactive” each time. The Potency entry in [7], in test [8] and in [9] was “inactive” in each case.

On to `CCCN(CC)CC1COC2(CCC(C(C)(C)C)CC2)O1` (stereo not given), for which the Potency result in test [1], in test [2] and in [3] was “inactive” throughout. Moreover, the Potency in [4] was 12.6 µM (active); in test [5], 11.2 µM (active).

On to `Nc1ccccc1C(=O)OC/C=C/c1ccccc1`, for which the Potency result in [1], in test [2] and in [3] was “inactive” each time.

Consider `OC(c1ccc(Cl)cc1)(c1ccc(Cl)cc1)C(Cl)(Cl)Cl`, for which the Potency entry in test [1], in test [2], in test [3] and in test [9] was “inactive” in each case. Besides, the Potency is 31.7 µM (active) in [4]; 0.0564 µM (active) in [5]; 5.03 µM (active) in test [6]; 14.2 µM (active) in test [7]; 24.5 µM (active) in test [8].

For `CC(C)(COCC1CO1)COCC1CO1` (stereo not given), the Potency result in [1], in [2], in test [3], in test [4], in test [6] and in test [7] was “inactive” each time. Moreover, the Potency entry in test [8] and in test [9] was “inactive” in each case. Moreover, in test [5], the Potency was 79.6 µM (active).

With `N#C/C=C/c1ccccc1`, the Potency entry in test [1], in test [2], in [3], in test [4], in test [5] and in test [6] was “inactive” in each case. Further, the Potency entry in test [8] and in [9] was “inactive” throughout. Further, the Potency in test [7] was 35.6 µM (active).

With `N#Cc1ccc(O)cc1`, the Potency entry in test [1], in [2], in test [3], in test [4], in test [6] and in [7] was “inactive” throughout. The Potency result in [8] and in [9] was “inactive” in each case. Besides, the Potency in test [5] was 89.4 µM (active).

On to `COP(=S)(OC)Oc1cc(Cl)c(Br)cc1Cl`, for which the Potency entry in [1], in test [2], in test [3] and in test [4] was “inactive” in each case. Besides, the figures for the Potency in [5], in [6] and in test [7] were 17.8 µM (active), 5.64 µM (active) and 11.2 µM (active), respectively.

Regarding `C1CCC2CCCCC2C1` (stereo not given), the Potency result in test [1], in test [2], in test [3], in test [4], in [5] and in test [6] was “inactive” each time. Moreover, the Potency result in [7], in test [8] and in [9] was “inactive” in each case.

Turning to `CN(C)CCc1c[nH]c2ccc(O)cc12`, the Potency result in test [1], in test [2], in [3], in test [5], in test [7] and in test [8] was “inactive” in each case. Besides, in test [9], the Potency entry was “inactive”. Further, the Potency in test [4] was 17.4 µM (active); in test [6], 24.6 µM (active).

In the case of `O=C1NCN(c2ccccc2)C12CCN(CC1COc3ccccc3O1)CC2` (stereo not given), the Potency entry in test [1], in test [2], in test [3] and in [7] was “inactive” in each case. Besides, the Potency in test [4] was 0.11 µM (active); in test [5], 4.36 µM (active); in [6], 8.71 µM (active); in [8] it was 7.56 µM (active).

For the compound `Cc1c(Cl)c(=O)oc2cc(OP(=O)(OCCCl)OCCCl)ccc12`, the Potency in test [1] was 0.246 µM (active); in test [2], 0.275 µM (active); in test [3], 3.09 µM (active); in test [4] it was 3.47 µM (active).

Regarding `Nc1ccc(Sc2ccc(N)cc2)cc1`, the Potency entry in test [1], in test [2], in test [3] and in test [8] was “inactive” each time. The Potency was 31.7 µM (active) in [4], 5.03 µM (active) in test [5], 1.23 µM (active) in test [6] and 35.6 µM (active) in test [7].

Values taken from PubChem BioAssay (Tox21).
